A selection: hits, their analogues and other compounds. The true share with any hit is near 2.4%.
Pol iota inh – blocks human DNA polymerase iota activity. Potency, µM (top dose mostly 115 µM), most hits filed as inhibitors. AID 588590. Q9UNA4. 390,000 compounds, 1% hits. Pol iota fluorescent replication assay, 10 min
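Pol iota at 10 nM preincubated 15 min with compounds at room temperature; reaction started with fluorescent substrate, 50 nM final. Fluorescence read kinetically at 0 and 10 min; buffer-only wells as negative control.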
Pol eta inh-1 – blocks human DNA polymerase eta activity. recombinant Pol eta, fluorescent DNA replication assay. Potency, µM (series often up to 114 µM), usual class: inhibitors. 390,000 compounds, 1.2% hits. AID 588591
Target sequence (Q9Y253 whole entry, looked up): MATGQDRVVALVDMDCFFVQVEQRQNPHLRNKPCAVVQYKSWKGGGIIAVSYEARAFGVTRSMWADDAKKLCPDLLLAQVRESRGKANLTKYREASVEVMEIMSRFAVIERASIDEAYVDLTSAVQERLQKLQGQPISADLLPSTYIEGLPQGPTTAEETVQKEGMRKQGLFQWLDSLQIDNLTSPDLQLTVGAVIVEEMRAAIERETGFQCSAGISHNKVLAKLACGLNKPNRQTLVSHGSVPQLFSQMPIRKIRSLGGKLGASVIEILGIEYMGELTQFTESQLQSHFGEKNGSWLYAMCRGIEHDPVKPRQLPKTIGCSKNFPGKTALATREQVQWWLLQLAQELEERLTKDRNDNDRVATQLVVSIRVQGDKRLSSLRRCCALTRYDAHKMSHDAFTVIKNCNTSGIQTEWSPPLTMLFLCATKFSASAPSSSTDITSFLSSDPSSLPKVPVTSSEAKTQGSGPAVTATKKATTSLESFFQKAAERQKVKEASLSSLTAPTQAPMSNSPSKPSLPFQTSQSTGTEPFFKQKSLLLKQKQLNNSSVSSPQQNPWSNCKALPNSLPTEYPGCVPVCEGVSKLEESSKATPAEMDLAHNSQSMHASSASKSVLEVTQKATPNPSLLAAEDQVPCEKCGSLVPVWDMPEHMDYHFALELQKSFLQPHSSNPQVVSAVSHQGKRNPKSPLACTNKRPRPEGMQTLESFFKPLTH
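Fluorescent replication assay: 50 nM final substrate added after a 15 min room-temperature compound preincubation with 10 nM enzyme. Signal taken at 0 min and again at 10 min.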
FEN1 inh – human FEN1 inhibition. P39748. Recombinant FEN1 flap cleavage, fluorescence, 15 min. Potency, µM (top dose mostly 114 µM), hits mostly inhibitors. 390,000 compounds, 0.35% hits; note: nearly all actives have a fitted effect of over 65% in size
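Nuclease activity of 10 nM FEN1 was measured after 15 min of room-temperature exposure to titrated compounds, by adding 50 nM flap substrate and reading plates at 0 and 15 min.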
Pol beta inh – DNA polymerase beta (human) inhibition. Potency, µM (doses to about 114 µM), most hits filed as inhibitors. 340,000 compounds, 1.3% hits. Pol beta primer extension/strand displacement, fluorescence kinetic. P06746
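Homogeneous kinetic assay of primer extension and strand displacement by 10 nM Pol beta, preincubated 15 min at room temperature with compound before 50 nM substrate (final) was added. Read at 0 and 10 min; four-parameter Hill fit.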
TDP1 inh – TDP1 (human) enzyme inhibition | recombinant TDP1, AlphaScreen DNA substrate cleavage | Potency, µM (doses to about 130 µM), usual class: inhibitors | 350,000 compounds, 0.28% hits; note: nearly all actives have a fitted effect of over 40% in size
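Tdp1 1 nM final; 15 min RT w/ cpd; substrate 15 nM, 5 min; beads 10 ug/ml, 10 min; AlphaScreen read. Neg ctrl: no enzyme.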
Pol kappa inh-1 – DNA polymerase kappa (human) inhibition. Potency, µM (series often up to 107 µM), most hits filed as inhibitors. AID 588579. purified Pol kappa, fluorescent DNA synthesis assay, 10 min. 400,000 compounds, 0.53% hits. Q9UBT6
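Here, compound and 10 nM enzyme are combined for 15 min at room temperature; adding 50 nM substrate (final) starts DNA synthesis, tracked by fluorescence at 0 and 10 min against buffer-only wells.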
GALK confirm – confirmation of human galactokinase (GALK) inhibitors; Potency, µM (titrated, usually from 115 µM), usual class: inhibitors; shares compounds with Pol eta inh-1; 150 compounds, 70% hits; purified GALK, Kinase-Glo ATP depletion luminescence
GALK redox cs – generates H2O2 by redox cycling, flagging GALK artifacts | shares compounds with Pol eta inh-1 | Phenol red-HRP H2O2 redox cycling, absorbance 600 nm | Potency, µM (top dose mostly 115 µM), hits mostly inhibitors | 150 compounds, 40% hits | AID 2035
HEK293 viability – counter-screen for GALK inhibitors: HEK293 cell cytotoxicity; shares compounds with Pol eta inh-1; HEK-293 viability, ATP luminescence (CellTiter-Glo), 24/48 h; Potency, µM (titrated, usually from 46.1 µM), hits mostly inhibitors; 170 compounds, 10% hits; AID 2547
Pol kappa inh-2 – Pol kappa (human) inhibition, cherry-pick confirmation; shares compounds with Pol eta inh-1; purified Pol-kappa, fluorescent strand-displacement substrate; 920 compounds, 76% hits; Potency, µM, most hits filed as inhibitors
Pol eta inh-2 – Pol eta (human) inhibition, cherry-pick confirmation. shares compounds with Pol eta inh-1. Pol eta primer extension, TAMRA/BHQ fluorescence, 10 min. Potency, µM, hits mostly inhibitors. 2,600 compounds, 64% hits. AID 720502
A number is an active result; – = inactive; ? = inconclusive; · = no result shown; [ ] = another dose, or the depositor's remark. Calls come from the whole dose curve; as a rule, active = well fitted curve in the direction sought with a large enough effect; inconclusive = small, poorly fitted or top-dose-only effect, or another doubt; inactive = no such curve, though single readings can be large; an effect the other way counts as inactive or inconclusive.

SMILES	Pol iota inh	Pol eta inh-1	FEN1 inh	Pol beta inh	TDP1 inh	Pol kappa inh-1	Pol eta inh-2	others
O=C1SC(SCc2ccccc2)=N/C1=C\c1ccc(C(=O)O)cc1	–	–	–	–	·	–	·
COc1cc(/C=C2\C(=N)N3N=C(S(C)(=O)=O)SC3=NC2=O)cc(OC)c1OCCOc1ccccc1C	?	25µM	–	?	·	–	?	Pol kappa inh-2=?
O=[N+]([O-])c1cc(Br)c(O)c(/C=N/Nc2nnnn2-c2cccc3ccccc23)c1	–	71µM	?	?	–	–	·	GALK confirm=30µM;GALK redox cs=–;HEK293 viability=–
C(=C\c1ccc2ccccc2n1)/c1ccccc1	–	–	–	–	–	–	·
CS(=O)(=O)c1ccc(C(=O)OC2CCOC2=O)cc1[N+](=O)[O-] (stereo not given)	?	20µM	–	?	·	–	37.9
Cc1ccc(C2C(/C=C3/SC(=S)NC3=O)=C(c3cccs3)Oc3ccccc32)cc1 (stereo not given)	?	71µM	?	32µM	–	?	?	Pol kappa inh-2=?
CCOC(=O)N1CCN(S(=O)(=O)c2ccc3[nH]cc(C(=O)O)c(=O)c3c2)CC1	–	?	–	?	–	–	·
Cc1snc(S(=O)(=O)/C(C#N)=N/Nc2ccc(C(F)(F)F)cc2)c1C#N	–	–	–	–	–	–	·	GALK confirm=38µM;GALK redox cs=–;HEK293 viability=–
Cc1nn(-c2ccccc2)c(C)c1-c1cc(C(=O)N/N=C/c2ccc(O)cc2)[nH]n1	20µM	28µM	?	10µM	–	79µM	43
CC(C)N=c1scc(-c2ccco2)n1/N=C/c1ccc(O)c(O)c1	–	–	–	?	–	–	·
CN=c1scc(-c2cccs2)n1/N=C/c1ccc(O)c(O)c1O	?	?	35µM	2.8µM	–	?	76
COc1cccc(OCCOc2ccc(/C=C3\C(=N)N4N=C(S(C)(=O)=O)SC4=NC3=O)cc2OC)c1	?	–	–	–	·	–	·
Cc1ccc([N+](=O)[O-])cc1S(=O)(=O)Nc1ccc(C(=O)NCc2ccccn2)cc1	?	?	–	·	·	?	?
COc1ccc(NC(=O)C2CCCN(c3nnc(C)c4c(C)n(-c5ccccc5)nc34)C2)cc1Cl (stereo not given)	–	35µM	–	71µM	–	?	?	Pol kappa inh-2=17
Cc1ccc(C(=O)Nc2ccc3oc(-c4ccccc4C)nc3c2)cc1	–	·	–	–	–	–	·
CSc1ccc(C2C(C#N)=C(N)Oc3c2ccc(=O)c2c(C)oc(C)c32)cc1 (stereo not given)	?	11.2µM	?	?	–	50.1µM	?
CC(=C/c1ccco1)/C=N/NC(=O)Cc1cccn1C	56µM	?	–	–	·	?	·	Pol kappa inh-2=42
CSc1cccc(N2CC(C(=O)N(CC(C)C)c3c(N)n(Cc4ccccc4)c(=O)[nH]c3=O)CC2=O)c1 (stereo not given)	?	25µM	–	·	·	?	?
COc1ccc(C2Nc3ccccc3C(=O)N2Cc2ccccc2)cc1OCc1ccc(NC(C)=O)cc1 (stereo not given)	·	·	·	·	–	·	·
CCc1sc(/C=C(/C#N)C(N)=S)cc1[N+](=O)[O-]	?	20µM	–	?	–	–	43
CCc1ccc(C2CC(=O)Nc3c2c(=O)n(C)c2ncnn32)cc1 (stereo not given)	?	–	–	–	–	–	·
CC(=O)N(c1ccc2ccccc2c1)C1SC(=O)N(c2cccc(C)c2)C1=O (stereo not given)	–	·	–	·	·	–	·
O=C(Cc1ccc(S(=O)(=O)N2CCCCC2)s1)Nc1cccc2ccccc12	–	–	–	–	–	–	·
Cc1cc(C(=O)OCC(=O)NCc2ccccc2)c2ccccc2n1	–	–	–	·	–	–	·
CCN(Cc1ccccc1)Cc1c(O)ccc2c(=O)c(-c3ccc(Cl)cc3)c(C(F)(F)F)oc12	–	·	–	–	·	–	·
SMILES	Pol iota inh	Pol eta inh-1	FEN1 inh	Pol beta inh	TDP1 inh	Pol kappa inh-1	Pol eta inh-2	others
COc1ccc(C2=Nn3c(nnc3-c3ccccc3C(F)(F)F)SC2)cc1OC1CCOC1 (stereo not given)	–	–	–	·	–	?	·	Pol kappa inh-2=4.7
CC(=O)C1=C(C)OC2(O)c3ccccc3C(=O)C12O (stereo not given)	1µM	79µM	–	–	–	–	?
O=C(Nc1ccc(S(=O)(=O)Nc2nccs2)cc1)c1ccc(=O)[nH]c1	?	20µM	–	50µM	?	?	43	Pol kappa inh-2=67
CCOC(=O)C1=C(C)OC2(O)c3ccccc3C(=O)C12O (stereo not given)	1.6µM	40µM	–	–	–	–	·	GALK confirm=27µM;GALK redox cs=19µM;HEK293 viability=–
Cc1nn(Cc2noc(C(=O)NCC3CCCO3)n2)c(C)c1Br (stereo not given)	–	–	–	–	–	–	·	GALK confirm=–;GALK redox cs=–;HEK293 viability=–
CCCCNc1cc(N2CCN(C3CCCCC3)CC2)c2noc3c2c1C(=O)c1ccccc1-3	–	–	–	–	–	–	·
CCCOc1cc2c(C#N)c(N3CCCC3)nc(N)c2c(N)n1	?	45µM	–	·	·	–	?
CS(=O)(=O)C1=NSC2=NC(=O)/C(=C\c3cccn3-c3ccc(Cl)cc3)C(=N)N21	?	22.4µM	–	22.4µM	79.4µM	–	?
Fc1ccc(-c2csc(-c3nc(-c4ccc(Br)s4)cs3)n2)cc1	–	–	–	–	–	–	·
CCn1c2ccccc2c2nnc(SCc3ccccc3)nc21	?	–	–	?	–	–	·
Cn1ncc([N+](=O)[O-])c1C(=O)Nc1ccccc1C(=O)O	–	–	–	–	·	–	·
CC(C)C(CCNC(=O)CC(Cc1ccccc1)c1ccco1)c1ccco1 (stereo not given)	?	79µM	–	32µM	–	?	85	Pol kappa inh-2=53
Cc1cc(C)cc(-n2nnc(-c3nsc(NC(=O)c4ccccc4Cl)n3)c2C)c1	?	?	–	7.9µM	?	–	·	Pol kappa inh-2=?
O=C(CNC(=O)c1cccc2ccccc12)OC(C(=O)Nc1cc(C(F)(F)F)ccc1Cl)c1ccccc1 (stereo not given)	·	·	·	·	–	·	·
CCc1cc2c(-c3ccccc3)cc(=O)oc2cc1OCC(C)=O	–	–	–	–	·	–	·

Compound activity: PubChem BioAssay, National Center for Advancing Translational Sciences (NCATS)
